Inconclusive results are not listed. Activity calls are given as the source filed them. Unless noted, the call rests on the fitted dose curve; in most records, active means well fitted curve in the direction sought with a large enough effect in the repeat runs; inconclusive means weak or mixed curves; inactive means no such curve, though single readings can be large; an effect the other way counts as inactive or inconclusive.
Assays:
[1] = qHTS assay for small molecules that induce genotoxicity in human embryonic kidney cells expressing luciferase-tagged ATAD5 (AID 651632); further: nearly all actives have a fitted effect of over 15% in size
Method in brief: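 Quantitative HTS in HEK293T expressing luciferase-tagged ATAD5, whose levels rise upon DNA damage. Exposure ran 16 hr at 37C and 5% CO2, with luminescence read 30 min after Amplite addition at room temperature.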

[2] = qHTS assay for small molecules that induce genotoxicity in human embryonic kidney cells expressing luciferase-tagged ATAD5 - cell viability (AID 651634; calls by dose curve; further: nearly all actives have a fitted effect of over 25% in size)
Method in brief: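 After 15.5 hr incubation with compound at 37C, 5% CO2, HEK293T ATAD5-luciferase cells received CellTiter-Fluor reagent; fluorescence intensity was quantified following 30 min at 37C.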

[3] = qHTS assay for small molecule disruptors of the mitochondrial membrane potential - cell viability (AID 720634; calls by dose curve;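 further: human HepG2 liver cancer cells; series mostly up to about 83 µM; nearly all actives have a fitted effect of over 20% in size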)
Method in brief: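 ATP-based luminescent viability readout (CellTiter-Glo, 30 min, room temperature) in HepG2 cells multiplexed with the m-MPI membrane potential dye; compound exposure lasted 1 hr at 37 C.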

[4] = qHTS assay to test for compound auto fluorescence at 535 nm (green) in HepG2 cells (AID 720675)
[5] = qHTS assay to test for compound auto fluorescence at 590 nm (red) in HEK293 cells (AID 720679)
Method in brief: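 Red autofluorescence, HEK293 cells: 2,000 cells/well; attach 4-5 hr 37C; add 23 nL cpd or DMSO; incubate o/n 37C 5% CO2; read Ex540/Em590; Rose Bengal sodium reference.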

[6] = qHTS assay to test for compound auto fluorescence at 535 nm (green) in HEK293 cells (AID 720680)
[7] = qHTS assay to test for compound auto fluorescence at 590 nm (red) in HepG2 cell free culture (AID 720684)
Method in brief: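 Rose Bengal sodium served as the reference for red signal. Test compounds were dispensed into serum-containing MEM (10% FBS) without cells, and plates were read at 540/590 nm.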

[8] = qHTS assay to test for compound auto fluorescence at 460 nm (blue) in HepG2 cell free culture (AID 720685)
Method in brief: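 Cell-free plates of MEM plus 10% FBS received 23 nL compound or DMSO vehicle; blue-channel (405/460 nm) intensity scored against triamterene as reference fluorophore.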

[9] = qHTS assay to test for compound auto fluorescence at 535 nm (green) in HepG2 cell free culture (AID 720686)
[10] = qHTS assay to identify small molecule antagonists of the glucocorticoid receptor (GR) signaling pathway - cell viability counter screen (AID 720693); further: nearly all actives have a fitted effect of over 55% in size
[11] = qHTS assay to identify small molecule antagonists of the androgen receptor (AR) signaling pathway using the MDA cell line - cell viability counter screen (AID 743041; further: nearly all actives have a fitted effect of over 45% in size)
Method in brief: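 Cytotoxicity counter screen: MDA-kb2 AR-luc cells, compound + R1881, 16 h, 37C, 0% CO2; CellTiter-Fluor added at 15.5 h, fluorescence read after 30 min.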

[12] = qHTS assay to identify small molecule antagonists of the thyroid receptor (TR) signaling pathway - cell viability counter screen (AID 743064); further: nearly all actives have a fitted effect of over 50% in size
Method in brief: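 Fluorescence from CellTiter-Fluor, added after 23.5 h exposure at 37 °C, reported viability of GH3.TRE-Luc cells co-treated with compound and 1 nM T3. Measured in the same wells as the luciferase TR readout.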

[13] = qHTS assay to identify small molecule antagonists of the thyroid receptor (TR) signaling pathway (AID 743065); further: series mostly up to about 70 µM; nearly all actives have a fitted effect of over 55% in size
Method in brief: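 GH3.TRE-Luc rat pituitary cells (two TREs driving luciferase) were dosed with compound, then stimulated with 1 nM T3 (final) for 23.5 h at 37 C. ONE-Glo luminescence was the read-out, with CellTiter-Fluor fluorescence as the cytotoxicity counter-screen.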

[14] = test system: thyroid hormone receptor (rat, GH3 cells); test: qHTS assay to identify small molecule agonists of the thyroid receptor (TR) signaling pathway (AID 743066; calls by dose curve)
[15] = qHTS assay to identify small molecule antagonists of the estrogen receptor alpha (ER-alpha) signaling pathway - cell viability counter screen (AID 743074; calls by dose curve;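 further: HEK293 cells carrying ER-alpha-UAS-bla reporter stimulated with 17beta-estradiol; nearly all actives have a fitted effect of over 45% in size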)
[16] = qHTS assay to identify small molecule antagonists of the estrogen receptor alpha (ER-alpha) signaling pathway using the BG1 cell line - cell viability counter screen (AID 743081);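 further: compound given together with 17beta-estradiol as the ER stimulus; series mostly up to about 70 µM; nearly all actives have a fitted effect of over 45% in size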
[17] = biological target: Aromatase (Homo sapiens) (UniProt P11511); test: qHTS assay to identify aromatase inhibitors (AID 743083); further: series mostly up to about 70 µM; nearly all actives have a fitted effect of over 55% in size
[18] = qHTS assay to identify aromatase inhibitors - cell viability counter screen (AID 743084);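 further: cells stimulated with testosterone during compound exposure; nearly all actives have a fitted effect of over 55% in size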
[19] = qHTS assay to identify small molecule that activate the aryl hydrocarbon receptor (AhR) signaling pathway - cell viability counter screen (AID 743086);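 further: HepG2 liver cells carrying the AhR DRE luciferase reporter; series mostly up to about 70 µM; nearly all actives have a fitted effect of over 45% in size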
Method in brief: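 HepG2-AhR-luc (HG2L7.5c1) cells, 4000/well, treated 24 h at 37 C with compound; viability measured as CellTiter-Fluor fluorescence after 30 min in the same wells as the luciferase read.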

[20] = qHTS assay to identify small molecule phospholipidosis (PLD) inducers (AID 1259344; active means well fitted curve in the direction sought with a large enough effect; an effect the other way counts as inactive or inconclusive)
Method in brief: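 Read-out is LipidTOX Red fluorescence (ex 595/em 615) imaged in HepG2 cells after 24 h compound exposure at 37 C, with Hoechst nuclear counterstain (ex 352/em 461) allowing per-cell normalisation.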

Measured: Potency

Chain of Aromatase (Homo sapiens) (P11511 whole entry, looked up): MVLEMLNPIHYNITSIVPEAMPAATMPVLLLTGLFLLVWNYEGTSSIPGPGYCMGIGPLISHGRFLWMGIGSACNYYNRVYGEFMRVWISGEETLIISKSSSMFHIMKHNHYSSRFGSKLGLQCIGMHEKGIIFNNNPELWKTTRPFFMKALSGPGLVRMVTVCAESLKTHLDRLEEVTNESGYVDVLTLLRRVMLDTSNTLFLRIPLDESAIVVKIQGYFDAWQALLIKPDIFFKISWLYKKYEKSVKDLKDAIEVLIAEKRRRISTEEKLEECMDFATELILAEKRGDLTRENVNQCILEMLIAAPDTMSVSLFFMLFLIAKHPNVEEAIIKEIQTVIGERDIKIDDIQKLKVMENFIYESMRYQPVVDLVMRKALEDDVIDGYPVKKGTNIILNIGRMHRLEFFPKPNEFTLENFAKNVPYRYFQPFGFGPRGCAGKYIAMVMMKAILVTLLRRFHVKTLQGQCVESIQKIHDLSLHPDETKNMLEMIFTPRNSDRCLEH

CC(Cc1ccccc1)NC=O (configuration not stated)
inactive: all assays above

CCNC(C)Cc1cccc(C(F)(F)F)c1 (configuration not stated)
inactive: all assays above

CCCC(=O)OC(C(Cl)(Cl)Cl)P(=O)(OC)OC (configuration not stated)
not listed: [2]
inactive: all other assays above

c1cc2c(c(NC3=NCCN3)c1)CCCC2
not listed: [12] | [13]
inactive: all other assays above

C/C=C(\CC)C(=O)NC(N)=O
inactive: all assays above

C=CCC1(C(C)CCC)C(=O)N=C(S)NC1=O (configuration not stated)
inactive: all assays above

Reference: PubChem BioAssay (Tox21)
